Over roughly 140,000 sequences, “enrichment ratio after two sorts for PhoP signalling” has its median near 0; the highest 2% begin near 11. Many of the other results were omitted from the sample, so the highest values are more common in it than they were.
B1: PhoQ; a variant is named by its letters at X, in order, P23837 (parent)
chain: MKKLLRLFFPLSLRVRFLLATAAVVLVLSLAYGMVALIGYSVSFDKTTFRLLRGESNLFYTLAKWENNKLHVELPENIDKQSPTMTLIYDENGQLLWAQRDVPWLMKMIQPDWLKSNGFHEIEADVNDTSLLLSGDHSIQQQLQEVREDDDDAEMTHSVAVNVYPATSRMPKLTIVVVDTIPVELKSSYMVWSWFIYVLSANLLLVIPLLWVAAWWSLRPIEALAKEVRELEEHNRELLNPATTRELTSLVRNLNRLLKSERERYDKYRTTLTDLTHSLKTPLXXLQXXLRSLRSEKMSVSDAEPVMLEQISRISQQIGYYLHRASMRGGTLLSRELHPVAPLLDNLTSALNKVYQRKGVNISLDISPEISFVGEQNDFVEVMGNVLDNACKYCLEFVEISARQTDEHLYIVVEDDGPGIPLSKREVIFDRGQRVDTLRPGQGVGLAVAREITEQYEGKIVAGESMLGGARMEVIFGRQHSAPKDE

Variants of: B1
Experiment: enrichment ratio after two sorts for PhoP signalling (ratio (wild type AVST 3.29)); higher = more functional
Settings: with PhoP (E. coli)

PTWI and FAIR cannot be ordered by enrichment ratio: ≤ 0.25 for the first, ≤ 0.25 for the second.

First: IVHI
Second: MQLF
The enrichment ratio of the first is lower: ≤ 0.25 for the first, 2.66 for the second.

Going from IWYQ to ATSW, the enrichment ratio rises from ≤ 0.25 to 1.32.

Going from HLTG to NALG, the enrichment ratio falls from 1.04 to 0.397.

Compared with PTLG, SALG is higher in enrichment ratio: ≤ 0.25 for the first, 15.9 for the second.

KALG and KCLG cannot be ordered by enrichment ratio: ≤ 0.25 for the first, ≤ 0.25 for the second.

Going from SWLG to SCLG, the enrichment ratio rises from ≤ 0.25 to 12.6.

Compared with STLG, GCLG is higher in enrichment ratio: 14.5 for the first, 14.9 for the second.

Going from QCLG to SPLG, the enrichment ratio falls from 2.4 to ≤ 0.25.

PWLG and WEVH cannot be ordered by enrichment ratio: ≤ 0.25 for the first, ≤ 0.25 for the second.

HANP and NMEQ cannot be ordered by enrichment ratio: ≤ 0.25 for the first, ≤ 0.25 for the second.

ILFS and QRWI cannot be ordered by enrichment ratio: ≤ 0.25 for the first, ≤ 0.25 for the second.

ISPF and CVQT cannot be ordered by enrichment ratio: ≤ 0.25 for the first, ≤ 0.25 for the second.

First: FDLG
Second: TQLG
The enrichment ratio of the first is lower: ≤ 0.25 for the first, 16.7 for the second.

Going from SGLG to NGLG, the enrichment ratio falls from 15.5 to ≤ 0.25.

KQLG and DPLG cannot be ordered by enrichment ratio: ≤ 0.25 for the first, ≤ 0.25 for the second.

Compared with TGLG, SYLG is lower in enrichment ratio: 10.1 for the first, 9.61 for the second.

Going from SQLG to WQLG, the enrichment ratio falls from 19.1 to ≤ 0.25.

First: FQLG
Second: EQLG
The enrichment ratio of the first is higher: 16.7 for the first, ≤ 0.25 for the second.

GAQK and NGQA cannot be ordered by enrichment ratio: ≤ 0.25 for the first, ≤ 0.25 for the second.

VMKG and ILNQ cannot be ordered by enrichment ratio: ≤ 0.25 for the first, ≤ 0.25 for the second.

DMSW and TCQW cannot be ordered by enrichment ratio: ≤ 0.25 for the first, ≤ 0.25 for the second.

LQMI and MMFL cannot be ordered by enrichment ratio: ≤ 0.25 for the first, ≤ 0.25 for the second.

HDFE and WLYA cannot be ordered by enrichment ratio: ≤ 0.25 for the first, ≤ 0.25 for the second.

First: KYLG
Second: SELG
The enrichment ratio of the first is lower: ≤ 0.25 for the first, 25.3 for the second.

Compared with MQWG, MQLA is lower in enrichment ratio: 4.64 for the first, ≤ 0.25 for the second.

First: SFLG
Second: MQLG
The enrichment ratio of the first is lower: 10.9 for the first, 22 for the second.

Going from LEAH to TEQC, the enrichment ratio rises from 0.895 to 9.21.

FELK and FTPI cannot be ordered by enrichment ratio: ≤ 0.25 for the first, ≤ 0.25 for the second.

MFEY and WMWW cannot be ordered by enrichment ratio: ≤ 0.25 for the first, ≤ 0.25 for the second.

Going from GGSG to TFSG, the enrichment ratio rises from ≤ 0.25 to 13.9.

Compared with KQSG, TGSG is higher in enrichment ratio: ≤ 0.25 for the first, 16.4 for the second.

Going from KSSG to TSSG, the enrichment ratio rises from ≤ 0.25 to 14.4.

PGSG and NSSG cannot be ordered by enrichment ratio: ≤ 0.25 for the first, ≤ 0.25 for the second.

HFSG and YTSG cannot be ordered by enrichment ratio: ≤ 0.25 for the first, ≤ 0.25 for the second.

Compared with PFSG, TTSG is higher in enrichment ratio: ≤ 0.25 for the first, 19.5 for the second.

MWFY and SQPK cannot be ordered by enrichment ratio: ≤ 0.25 for the first, ≤ 0.25 for the second.

VRWV and SYQC cannot be ordered by enrichment ratio: ≤ 0.25 for the first, ≤ 0.25 for the second.

Compared with RTQR, TVSG is higher in enrichment ratio: ≤ 0.25 for the first, 20.3 for the second.

Compared with HCSG, GNSG is higher in enrichment ratio: ≤ 0.25 for the first, 13.2 for the second.

Compared with SPSG, GVSG is higher in enrichment ratio: ≤ 0.25 for the first, 7.26 for the second.

Going from GISG to WDLS, the enrichment ratio falls from 8.5 to ≤ 0.25.

DAKY and NIQR cannot be ordered by enrichment ratio: ≤ 0.25 for the first, ≤ 0.25 for the second.

Going from KKLG to AFLG, the enrichment ratio rises from ≤ 0.25 to 15.7.

Going from AQLG to SHLG, the enrichment ratio falls from 18.8 to 10.8.

Compared with ADLG, AILG is higher in enrichment ratio: 3.46 for the first, 15.7 for the second.

Compared with AHLG, AFTG is lower in enrichment ratio: 6.95 for the first, 5.35 for the second.

NHLG and AFFG cannot be ordered by enrichment ratio: ≤ 0.25 for the first, ≤ 0.25 for the second.

Going from THLG to APLG, the enrichment ratio falls from 14.4 to ≤ 0.25.

MEPF and WCFV cannot be ordered by enrichment ratio: ≤ 0.25 for the first, ≤ 0.25 for the second.

GSFI and RMTQ cannot be ordered by enrichment ratio: ≤ 0.25 for the first, ≤ 0.25 for the second.

YEWD and LWMC cannot be ordered by enrichment ratio: ≤ 0.25 for the first, ≤ 0.25 for the second.

Compared with QNWS, PPKF is lower in enrichment ratio: 8.87 for the first, ≤ 0.25 for the second.

Going from WPCT to SLTH, the enrichment ratio rises from ≤ 0.25 to 5.18.

NKDQ and FHGD cannot be ordered by enrichment ratio: ≤ 0.25 for the first, ≤ 0.25 for the second.

Going from YTLG to ATLG, the enrichment ratio rises from 6.93 to 12.3.

Going from DMLG to FSLG, the enrichment ratio rises from ≤ 0.25 to 8.53.

First: VRLG
Second: TTLG
The enrichment ratio of the first is lower: ≤ 0.25 for the first, 10.6 for the second.

Compared with ASLG, NMLG is lower in enrichment ratio: 18.2 for the first, ≤ 0.25 for the second.

First: TMLG
Second: RQGG
The enrichment ratio of the first is higher: 11.6 for the first, ≤ 0.25 for the second.

RQFP and PNPW cannot be ordered by enrichment ratio: ≤ 0.25 for the first, ≤ 0.25 for the second.

RIWK and NTQW cannot be ordered by enrichment ratio: ≤ 0.25 for the first, ≤ 0.25 for the second.

QDPH and RWEP cannot be ordered by enrichment ratio: ≤ 0.25 for the first, ≤ 0.25 for the second.

Going from AMTN to STTN, the enrichment ratio falls from 27.1 to 19.3.

First: VLTN
Second: SQTN
The enrichment ratio of the first is lower: ≤ 0.25 for the first, 8.46 for the second.

First: TMTN
Second: VHTN
The enrichment ratio of the first is higher: 13.4 for the first, ≤ 0.25 for the second.

Compared with KYTN, GHTN is higher in enrichment ratio: ≤ 0.25 for the first, 12.9 for the second.

NMTN and WITN cannot be ordered by enrichment ratio: ≤ 0.25 for the first, ≤ 0.25 for the second.

Compared with THTN, DMTN is lower in enrichment ratio: 4.21 for the first, ≤ 0.25 for the second.

First: YVCF
Second: PGGT
The enrichment ratio of the first is higher: 0.805 for the first, ≤ 0.25 for the second.

RGRC and FMKW cannot be ordered by enrichment ratio: ≤ 0.25 for the first, ≤ 0.25 for the second.

TWYE and YSAH cannot be ordered by enrichment ratio: ≤ 0.25 for the first, ≤ 0.25 for the second.

HNNM and QGTS cannot be ordered by enrichment ratio: ≤ 0.25 for the first, ≤ 0.25 for the second.

KCTN and YTTN cannot be ordered by enrichment ratio: ≤ 0.25 for the first, ≤ 0.25 for the second.

First: DETN
Second: ATTN
The enrichment ratio of the first is lower: ≤ 0.25 for the first, 20.6 for the second.

First: TCTN
Second: SVTN
The enrichment ratio of the first is higher: 22.5 for the first, 16.4 for the second.

First: NETN
Second: TETN
The enrichment ratio of the first is lower: ≤ 0.25 for the first, 24.4 for the second.

GTTN and SPTN cannot be ordered by enrichment ratio: ≤ 0.25 for the first, ≤ 0.25 for the second.

KFTN and VCTN cannot be ordered by enrichment ratio: ≤ 0.25 for the first, ≤ 0.25 for the second.

RCRT and YSIQ cannot be ordered by enrichment ratio: ≤ 0.25 for the first, ≤ 0.25 for the second.

WKRH and LAIW cannot be ordered by enrichment ratio: ≤ 0.25 for the first, ≤ 0.25 for the second.

NWSE and LYIV cannot be ordered by enrichment ratio: ≤ 0.25 for the first, ≤ 0.25 for the second.

WHIR and YPIA cannot be ordered by enrichment ratio: ≤ 0.25 for the first, ≤ 0.25 for the second.

GPAN and AKTN cannot be ordered by enrichment ratio: ≤ 0.25 for the first, ≤ 0.25 for the second.

Compared with AITN, KSTN is lower in enrichment ratio: 22.4 for the first, ≤ 0.25 for the second.

FIQE and GTVS cannot be ordered by enrichment ratio: ≤ 0.25 for the first, ≤ 0.25 for the second.

GCVI and GIGD cannot be ordered by enrichment ratio: ≤ 0.25 for the first, ≤ 0.25 for the second.

Going from GNVI to GTMI, the enrichment ratio falls from 14.7 to ≤ 0.25.

Going from GYMI to GIVI, the enrichment ratio rises from ≤ 0.25 to 6.54.

First: GIMI
Second: GIFA
The enrichment ratio of the first is higher: 25.7 for the first, ≤ 0.25 for the second.

First: GNMI
Second: EHCK
The enrichment ratio of the first is higher: 46.4 for the first, ≤ 0.25 for the second.

DQHH and AQEG cannot be ordered by enrichment ratio: ≤ 0.25 for the first, ≤ 0.25 for the second.

LKYY and FGWK cannot be ordered by enrichment ratio: ≤ 0.25 for the first, ≤ 0.25 for the second.

SEER and RPGL cannot be ordered by enrichment ratio: ≤ 0.25 for the first, ≤ 0.25 for the second.

First: QQNS
Second: QENH
The enrichment ratio of the first is lower: 8.87 for the first, 70.4 for the second.

Compared with QLNH, QQNH is higher in enrichment ratio: ≤ 0.25 for the first, 12.7 for the second.

QPNH and QQSH cannot be ordered by enrichment ratio: ≤ 0.25 for the first, ≤ 0.25 for the second.

HNFM was tested, and the enrichment ratio was ≤ 0.25.

Source: a collection of fitness landscapes (doi:10.1126/science.1257360)
